Our source for the Potency values is PubChem BioAssay (Tox21).

“And” between values parts separate entries of the source, which are not always exact repeats. Equal values may be shown once. Results filed as inconclusive are left out. The source made the active and inactive calls. Unless noted, the call rests on the fitted dose curve; in most records, active means well fitted curve in the direction sought with a large enough effect in the repeat runs; inconclusive means weak or mixed curves; inactive means no such curve, though single readings can be large; an effect the other way counts as inactive or inconclusive.

The nature of test [1]: qHTS assay for small molecule agonists of the p53 signaling pathway (AID 651631; calls by dose curve; further: nearly all actives have a fitted effect of over 15% in size; further: potency means the concentration at half of the fitted maximal effect). Put shortly:
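HCT-116 cells carrying a beta-lactamase reporter under p53 response elements were dosed with compound for 16 h at 37 °C. LiveBLAzer B/G FRET substrate was then added for 2 h at room temperature, and fluorescence intensity was read to detect pathway agonism.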
Background: qHTS replaces the single test concentration by a dilution series.

Test [2] in a line: qHTS assay for small molecules that induce genotoxicity in human embryonic kidney cells expressing luciferase-tagged ATAD5 - cell viability (AID 651634; calls by dose curve; further: nearly all actives have a fitted effect of over 25% in size; further: potency means the concentration at half of the fitted maximal effect). Put shortly: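 Quantitative high-throughput format. HEK293T cells expressing ATAD5 fused to luciferase were plated at 2,000 cells/well and treated 15.5 hr with compound versus DMSO. Viability was determined by fluorescent live-cell protease substrate, 30 min at 37C.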

Test [3] in a line: qHTS assay for small molecule disruptors of the mitochondrial membrane potential - cell viability (AID 720634; calls by dose curve;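 further: human HepG2 liver cancer cells; series mostly up to about 83 µM; nearly all actives have a fitted effect of over 20% in size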). An outline of the steps:
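Same-well counter-screen: following the MMP dye addition, CellTiter-Glo was added to 1 hr compound-treated HepG2 cells and luminescence read after 30 min at room temperature.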

A short description of test [4]: qHTS assay for small molecule disruptors of the mitochondrial membrane potential (AID 720635). Further: potency means the concentration at half of the fitted maximal effect. Put shortly:
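Mitochondrial membrane potential tracked with Mito-MPS dye, red aggregates (ex 540/em 590 nm) against green monomers (ex 490/em 535 nm). Compound treatment 1 hr at 37C, dye 30 min in HepG2.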

The nature of test [5]: qHTS assay to test for compound auto fluorescence at 590 nm (red) in HepG2 cells (AID 720674). An outline of the steps: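 We screened compounds on adherent HepG2 cells, incubating them for an hour at 37 C in 5% CO2 before reading emission at 590 nm under 540 nm excitation; values reflect equivalence to Rose Bengal sodium fluorescence.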
The nature of test [6]: qHTS assay to test for compound auto fluorescence at 535 nm (green) in HepG2 cells (AID 720675).
A short description of test [7]: qHTS assay to test for compound auto fluorescence at 460 nm (blue) in HEK293 cells (AID 720678). Put shortly: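 Measured: blue fluorescence (Ex 405/Em 460 nm) of compound-treated HEK293 cells, incubated overnight at 37C with 5% CO2 and scaled to triamterene equivalents.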
Test [8] can be described thus: qHTS assay to test for compound auto fluorescence at 590 nm (red) in HEK293 cells (AID 720679). Put shortly: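 Using HEK293 cells at 2,000 per well, the screen added 23 nL of each compound after cell attachment and incubated overnight (37C, 5% CO2). The plate reader then captured red-label fluorescence, Ex/Em 540/590nm.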
Test [9] is described as follows: qHTS assay for small molecule agonists of the p53 signaling pathway - cell viability (AID 651633; calls by dose curve; further: nearly all actives have a fitted effect of over 30% in size; further: potency means the concentration at half of the fitted maximal effect). An outline of the steps: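 Viability counter-read: CellTiter-Glo luminescence (30 min, room temperature) in the same p53RE-bla plates. These plates had been exposed to compounds for 16 h at 37 C.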
A short description of test [10]: qHTS assay for small molecules that induce genotoxicity in human embryonic kidney cells expressing luciferase-tagged ATAD5 (AID 651632). Further: nearly all actives have a fitted effect of over 15% in size. Put shortly: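 Test compounds were delivered by pin tool onto HEK293T reporter cells (2,000/well) expressing ATAD5 fused to luciferase. After 16 hr at 37C, 5% CO2, Amplite was added for 30 min at room temperature and luminescence was measured.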

Take `CC(=O)Oc1c(C)cc(OCC(O)CNC(C)C)c(C)c1C` (stereo not given): the Potency result in test [1], in test [2], in [3], in test [4], in test [5] and in [6] was “inactive” throughout. Besides, the Potency result in test [7] and in [8] was “inactive” each time.
On to `CN[C@@H]1[C@@H](O)[C@@H](O[C@@H]2[C@@H](O)[C@H](O[C@H]3O[C@H](CN)[C@@H](O)[C@H](O)[C@H]3O)[C@@H](N)C[C@H]2NC(=O)C(O)CN)OC[C@]1(C)O` (stereo not given in full), for which the Potency result in test [1], in test [9], in [2], in test [3], in test [4] and in test [5] was “inactive” each time. Besides, the Potency result in test [6], in [7] and in test [8] was “inactive” each time.
`O=C(CCCCCCCCCCCCC1CCCC1)Nc1ccc(S(=O)(=O)c2ccc(NC(=O)CCCCCCCCCCCCC3CCCC3)cc2)cc1`: the Potency result in test [10], in test [9], in test [2], in test [3], in test [4] and in test [5] was “inactive” in each case. For the same compound, the Potency entry in [6], in [7] and in test [8] was “inactive” each time.
Regarding `CN=C(NC)NCc1ccccc1`, the Potency entry in test [10], in [9], in test [2], in test [3], in test [4] and in [5] was “inactive” in each case. In addition, the Potency entry in test [6], in [7] and in test [8] was “inactive” in each case.
With `CCC(C)C(C(=O)OCC[N+](C)(CC)CC)c1ccccc1` (stereo not given), the Potency entry in [1], in test [9], in test [2], in [3], in test [4] and in [5] was “inactive” throughout. Moreover, the Potency entry in test [6], in test [7] and in test [8] was “inactive” each time.
For `C[N@+]12CCCC[C@@H]1CCC(=C(c1cccs1)c1cccs1)C2`, the Potency entry in test [10], in [9], in test [2], in [3], in test [4] and in test [5] was “inactive” each time. Moreover, the Potency result in test [6], in test [7] and in [8] was “inactive” each time.
As to `CCCC(=O)Nc1c(I)cc(I)c(CC(CC)C(=O)O)c1I` (stereo not given), the Potency entry in test [10], in test [9], in test [2], in test [3], in test [4] and in [5] was “inactive” in each case. Also, the Potency entry in test [6], in test [7] and in test [8] was “inactive” throughout.
For `CC(=O)O[C@H]1C(=O)[C@@]2(C)[C@H]([C@H](OC(=O)c3ccccc3)[C@]3(O)C[C@H](OC(=O)[C@H](O)[C@@H](NC(=O)c4ccccc4)c4ccccc4)C(C)=C1C3(C)C)[C@]1(OC(C)=O)CO[C@@H]1C[C@@H]2O`, the Potency entry in test [10], in [9], in test [3], in test [5], in test [6] and in test [7] was “inactive” each time. Moreover, the Potency result in [8] is “inactive”. Moreover, the values for the Potency in test [2] and in test [4] were 18.8 nM (active) and 0.944 µM (active), respectively.
Consider `OC[C@H]1OC([S-])[C@H](O)[C@@H](O)[C@@H]1O.[Au+]` (stereo not given in full), for which the Potency entry in test [10], in [9], in [2], in test [3], in [4] and in test [5] was “inactive” each time. Further, the Potency entry in [6], in test [7] and in test [8] was “inactive” in each case.
As to `CC[C@H](C)[C@@H]1NC(=O)[C@H](Cc2ccc(O)cc2)NC(=O)[C@@H](N)CSSC[C@@H](C(=O)N2CCC[C@H]2C(=O)N[C@@H](CC(C)C)C(=O)NCC(N)=O)NC(=O)[C@H](CC(N)=O)NC(=O)[C@H](CCC(N)=O)NC1=O`, the Potency entry in test [10], in [9], in test [2], in test [3], in test [4] and in test [5] was “inactive” each time. The Potency result in test [6], in test [7] and in [8] was “inactive” each time.
In the case of `CCCCCCCCCCCCCCCCCCCCCCO`, the Potency result in test [10], in [9], in test [2], in test [3], in test [4] and in test [5] was “inactive” each time. Moreover, the Potency result in test [6], in test [7] and in test [8] was “inactive” throughout.
Consider `CNC(=O)[C@H](Cc1c[nH]c2ccccc12)NC(=O)[C@@H](CC(=O)NO)CC(C)C`, for which the Potency entry in test [1], in test [9], in test [2], in test [3], in test [4] and in test [6] was “inactive” each time. The Potency entry in [7] and in test [8] was “inactive” each time.
In the case of `CCC(C)[C@H]1O[C@]2(C=C[C@@H]1C)C[C@@H]1C[C@@H](C/C=C(\C)[C@@H](O[C@H]3C[C@H](OC)[C@@H](O[C@H]4C[C@H](OC)[C@H](NC(C)=O)[C@H](C)O4)[C@H](C)O3)[C@@H](C)/C=C/C=C3\CO[C@@H]4[C@H](O)C(C)=C[C@@H](C(=O)O1)[C@]34O)O2` (stereo not given in full), the Potency entry in test [10], in [3], in test [5], in test [6], in test [7] and in test [8] was “inactive” each time. Further, the Potency is 2.98 µM (active) and 11.9 µM (active) in test [9]; 6.68 µM (active) and 10.6 µM (active) in test [2]; 3.76 µM (active) and 11.9 µM (active) in test [4].
With `Cc1ccc(/C(=C\CN2CCCC2)c2cccc(/C=C/C(=O)O)n2)cc1`, the Potency result in test [1], in [9], in [2], in test [3], in test [5] and in test [6] was “inactive” throughout. Further, the Potency result in test [7] and in test [8] was “inactive” in each case.
Regarding `Cc1cc(/C=C/c2ccc3cc(N(C)C)ccc3[n+]2C)c(C)n1-c1ccccc1`, the Potency in [1] was 9.02 µM (active); in [9], 5.07 µM (active); in test [4], 1.43 µM (active). Further, the Potency entry in [3], in test [6] and in test [7] was “inactive” in each case.
With `CNC(=O)c1c(I)c(C(=O)NCC(=O)Nc2c(I)c(C(=O)O)c(I)c(C(=O)NCCO)c2I)c(I)c(N(C)C(C)=O)c1I`, the Potency result in [10], in test [9], in test [2], in test [3], in test [4] and in test [5] was “inactive” throughout. The Potency result in test [6], in test [7] and in test [8] was “inactive” each time.
Take `CC1=C(/C=C/C(C)=C/C=C/C(C)=C/C=C/C=C(C)/C=C/C=C(C)/C=C/C2=C(C)C[C@@H](O)CC2(C)C)C(C)(C)C[C@H](O)C1`: in [1], the Potency was 29.8 µM (active). Moreover, the Potency result in test [5], in test [6], in test [7] and in test [8] was “inactive” throughout.
In the case of `Nc1ncnc(Nc2ccc(Cl)cc2)n1`, the Potency entry in test [1], in test [9], in test [2], in test [6], in test [7] and in test [8] was “inactive” each time.
Turning to `CCCCCCCCCCCCCCCCSCC(COC)COP(=O)([O-])OCC[N+](C)(C)C` (stereo not given), the Potency entry in test [1], in test [9], in test [2], in [3], in test [5] and in test [6] was “inactive” throughout. Further, the Potency result in test [7] and in [8] was “inactive” throughout.
For the compound `Cc1cc(Nc2ccccc2C(=O)O)ccc1Cl`, the Potency was 15 µM (active) in [1], 7.5 µM (active) in test [9] and 11.9 µM (active) in [4]. Also, the Potency result in test [2], in test [3], in test [5], in [6], in [7] and in test [8] was “inactive” in each case.
For `NC(Cc1ccccc1)C(=O)O` (stereo not given), the Potency result in test [1], in test [9], in test [2], in test [3], in test [4] and in test [5] was “inactive” throughout. Also, the Potency result in test [6], in test [7] and in test [8] was “inactive” each time.
